Reference: the supplement of paper PMC7765376
Structures can show the parent of a compound that is named as a salt. In all, about 1,500 compounds were measured (“Excess HSA synergy score (sum over dose matrix of excess over highest single agent)”: median about 43, lowest 2% from about -900 on). The full list was thinned out, with the lowest values kept by preference.

Test system: PEO-1
Experiment: Excess HSA synergy score (sum over dose matrix of excess over highest single agent) (score (summed % response)); higher = less synergy / more antagonism (negative = synergy)
Conditions: 72 h, read-out: viability/apoptosis luminescence (CellTiter-Glo or Caspase3-Glo / not stated per table)
[1] = matrix design: 6x6, 5-fold dilutions (primary screen)
[2] = matrix design: 10x10, 9-step dilutions (confirmatory)

| SMILES | Excess HSA synergy score [1] | Excess HSA synergy score [2] |
| --- | --- | --- |
| COc1cc(C(C)=O)ccc1OCCCN1CCC(c2noc3cc(F)ccc23)CC1 [Iloperidone] + CC[C@H](NC(=O)[C@H](C)NC)C(=O)N1C[C@@H](O)C[C@H]1Cc1c(-c2[nH]c3cc(F)ccc3c2C[C@@H]2C[C@H](O)CN2C(=O)[C@H](CC)NC(=O)[C@H](C)NC)[nH]c2cc(F)ccc12 [Birinapant] | 75 | – |
| Nc1ccc(-c2ccc3ncc4ccc(=O)n(-c5cccc(C(F)(F)F)c5)c4c3c2)cn1 [Torin-2] + CC[C@H](NC(=O)[C@H](C)NC)C(=O)N1C[C@@H](O)C[C@H]1Cc1c(-c2[nH]c3cc(F)ccc3c2C[C@@H]2C[C@H](O)CN2C(=O)[C@H](CC)NC(=O)[C@H](C)NC)[nH]c2cc(F)ccc12 [Birinapant] | -80.4 | -999 |
| NC(=O)c1cccc(-c2cccc(OC(=O)NC3CCCCC3)c2)c1 + CC[C@H](NC(=O)[C@H](C)NC)C(=O)N1C[C@@H](O)C[C@H]1Cc1c(-c2[nH]c3cc(F)ccc3c2C[C@@H]2C[C@H](O)CN2C(=O)[C@H](CC)NC(=O)[C@H](C)NC)[nH]c2cc(F)ccc12 [Birinapant] | 46.3 | – |
| CC(=O)[C@]1(O)Cc2c(O)c3c(c(O)c2[C@@H](O[C@H]2C[C@H](N)[C@H](O)[C@H](C)O2)C1)C(=O)c1ccccc1C3=O [Idarubicin hydrochloride] + CC[C@H](NC(=O)[C@H](C)NC)C(=O)N1C[C@@H](O)C[C@H]1Cc1c(-c2[nH]c3cc(F)ccc3c2C[C@@H]2C[C@H](O)CN2C(=O)[C@H](CC)NC(=O)[C@H](C)NC)[nH]c2cc(F)ccc12 [Birinapant] | -126 | -1080 |
| CNc1nccc(-c2cccnc2Oc2cc(C(=O)Nc3cccc(C(F)(F)F)c3)ccc2C)n1 + CC[C@H](NC(=O)[C@H](C)NC)C(=O)N1C[C@@H](O)C[C@H]1Cc1c(-c2[nH]c3cc(F)ccc3c2C[C@@H]2C[C@H](O)CN2C(=O)[C@H](CC)NC(=O)[C@H](C)NC)[nH]c2cc(F)ccc12 [Birinapant] | 73.8 | – |
| COCC[n+]1c2c(n(Cc3cnccn3)c1C)C(=O)c1ccccc1C2=O [Sepantronium bromide] + CC[C@H](NC(=O)[C@H](C)NC)C(=O)N1C[C@@H](O)C[C@H]1Cc1c(-c2[nH]c3cc(F)ccc3c2C[C@@H]2C[C@H](O)CN2C(=O)[C@H](CC)NC(=O)[C@H](C)NC)[nH]c2cc(F)ccc12 [Birinapant] | 55.3 | 281 |
| CN1CCC(COc2cnc(-c3cccc(Cn4nc(-c5cccc(C#N)c5)ccc4=O)c3)nc2)CC1 + CC[C@H](NC(=O)[C@H](C)NC)C(=O)N1C[C@@H](O)C[C@H]1Cc1c(-c2[nH]c3cc(F)ccc3c2C[C@@H]2C[C@H](O)CN2C(=O)[C@H](CC)NC(=O)[C@H](C)NC)[nH]c2cc(F)ccc12 [Birinapant] | 19.6 | – |
| Nc1cc(C(F)(F)F)c(-c2cc(N3CCOCC3)nc(N3CCOCC3)n2)cn1 + CC[C@H](NC(=O)[C@H](C)NC)C(=O)N1C[C@@H](O)C[C@H]1Cc1c(-c2[nH]c3cc(F)ccc3c2C[C@@H]2C[C@H](O)CN2C(=O)[C@H](CC)NC(=O)[C@H](C)NC)[nH]c2cc(F)ccc12 [Birinapant] | 242 | – |
| O=C(Nc1nc2cccc(-c3ccc(CN4CCS(=O)(=O)CC4)cc3)n2n1)C1CC1 [Filgotinib] + CC[C@H](NC(=O)[C@H](C)NC)C(=O)N1C[C@@H](O)C[C@H]1Cc1c(-c2[nH]c3cc(F)ccc3c2C[C@@H]2C[C@H](O)CN2C(=O)[C@H](CC)NC(=O)[C@H](C)NC)[nH]c2cc(F)ccc12 [Birinapant] | 94.7 | – |
| CCC(=O)N1CCN(c2ccc(-n3c(=O)ccc4cnc5ccc(-c6cnc7ccccc7c6)cc5c43)cc2C(F)(F)F)CC1 [Torin-1] + CC[C@H](NC(=O)[C@H](C)NC)C(=O)N1C[C@@H](O)C[C@H]1Cc1c(-c2[nH]c3cc(F)ccc3c2C[C@@H]2C[C@H](O)CN2C(=O)[C@H](CC)NC(=O)[C@H](C)NC)[nH]c2cc(F)ccc12 [Birinapant] | -195 | – |
| COc1cccc2c1C(=O)c1c(O)c3c(c(O)c1C2=O)C[C@@](O)(C(=O)CO)C[C@@H]3O[C@H]1C[C@H](N)[C@H](O[C@@H]2CCCCO2)[C@H](C)O1 [Pirarubicin] + CC[C@H](NC(=O)[C@H](C)NC)C(=O)N1C[C@@H](O)C[C@H]1Cc1c(-c2[nH]c3cc(F)ccc3c2C[C@@H]2C[C@H](O)CN2C(=O)[C@H](CC)NC(=O)[C@H](C)NC)[nH]c2cc(F)ccc12 [Birinapant] | -150 | – |
| NS(=O)(=O)OC[C@@H]1C[C@@H](n2ccc3c(N[C@H]4CCc5ccccc54)ncnc32)C[C@@H]1O + CC[C@H](NC(=O)[C@H](C)NC)C(=O)N1C[C@@H](O)C[C@H]1Cc1c(-c2[nH]c3cc(F)ccc3c2C[C@@H]2C[C@H](O)CN2C(=O)[C@H](CC)NC(=O)[C@H](C)NC)[nH]c2cc(F)ccc12 [Birinapant] | -120 | -1280 |
| CN1CCCN=C1/C=C/c1cccs1 [Pyrantel pamoate] + CC[C@H](NC(=O)[C@H](C)NC)C(=O)N1C[C@@H](O)C[C@H]1Cc1c(-c2[nH]c3cc(F)ccc3c2C[C@@H]2C[C@H](O)CN2C(=O)[C@H](CC)NC(=O)[C@H](C)NC)[nH]c2cc(F)ccc12 [Birinapant] | 18.2 | – |
| Clc1ccc(-c2nc3sccn3c2/C=N/OCc2ccc(Cl)c(Cl)c2)cc1 + CC[C@H](NC(=O)[C@H](C)NC)C(=O)N1C[C@@H](O)C[C@H]1Cc1c(-c2[nH]c3cc(F)ccc3c2C[C@@H]2C[C@H](O)CN2C(=O)[C@H](CC)NC(=O)[C@H](C)NC)[nH]c2cc(F)ccc12 [Birinapant] | 56.2 | – |
| Cn1cc(-c2ccc3nnc(Sc4ccc5ncccc5c4)n3n2)cn1 + CC[C@H](NC(=O)[C@H](C)NC)C(=O)N1C[C@@H](O)C[C@H]1Cc1c(-c2[nH]c3cc(F)ccc3c2C[C@@H]2C[C@H](O)CN2C(=O)[C@H](CC)NC(=O)[C@H](C)NC)[nH]c2cc(F)ccc12 [Birinapant] | 117 | – |
| c1ccc(CNc2nc(NCc3ccccc3)c3ccccc3n2)cc1 + CC[C@H](NC(=O)[C@H](C)NC)C(=O)N1C[C@@H](O)C[C@H]1Cc1c(-c2[nH]c3cc(F)ccc3c2C[C@@H]2C[C@H](O)CN2C(=O)[C@H](CC)NC(=O)[C@H](C)NC)[nH]c2cc(F)ccc12 [Birinapant] | -180 | – |
| COc1cc(OC)cc(-c2ccc3ncc4ccc(=O)n(-c5ccc(N6CCNCC6)c(C(F)(F)F)c5)c4c3c2)c1 + CC[C@H](NC(=O)[C@H](C)NC)C(=O)N1C[C@@H](O)C[C@H]1Cc1c(-c2[nH]c3cc(F)ccc3c2C[C@@H]2C[C@H](O)CN2C(=O)[C@H](CC)NC(=O)[C@H](C)NC)[nH]c2cc(F)ccc12 [Birinapant] | 160 | – |
| CS(=O)(=O)Oc1ccc2c(NC(N)=O)c(C(=O)c3ccc(Cl)cc3Cl)oc2c1 [Lirimilast] + CC[C@H](NC(=O)[C@H](C)NC)C(=O)N1C[C@@H](O)C[C@H]1Cc1c(-c2[nH]c3cc(F)ccc3c2C[C@@H]2C[C@H](O)CN2C(=O)[C@H](CC)NC(=O)[C@H](C)NC)[nH]c2cc(F)ccc12 [Birinapant] | -20.9 | – |
| COc1cccc2c1C(=O)c1c(O)c3c(c(O)c1C2=O)C[C@@](O)(C(C)=O)C[C@@H]3O[C@H]1C[C@H](N)[C@H](O)[C@H](C)O1 [Daunorubicin] + CC[C@H](NC(=O)[C@H](C)NC)C(=O)N1C[C@@H](O)C[C@H]1Cc1c(-c2[nH]c3cc(F)ccc3c2C[C@@H]2C[C@H](O)CN2C(=O)[C@H](CC)NC(=O)[C@H](C)NC)[nH]c2cc(F)ccc12 [Birinapant] | -171 | – |
| CN1C(=O)C(Cc2c[nH]c3ccccc23)NC1=S (centres undefined) [Necrostatin-1] + CC[C@H](NC(=O)[C@H](C)NC)C(=O)N1C[C@@H](O)C[C@H]1Cc1c(-c2[nH]c3cc(F)ccc3c2C[C@@H]2C[C@H](O)CN2C(=O)[C@H](CC)NC(=O)[C@H](C)NC)[nH]c2cc(F)ccc12 [Birinapant] | 340 | – |
| COc1cc2c(Nc3ccc(Cl)c(Cl)c3F)ncnc2cc1OC[C@@H]1C[C@@H]2CN(C)C[C@@H]2C1 + CC[C@H](NC(=O)[C@H](C)NC)C(=O)N1C[C@@H](O)C[C@H]1Cc1c(-c2[nH]c3cc(F)ccc3c2C[C@@H]2C[C@H](O)CN2C(=O)[C@H](CC)NC(=O)[C@H](C)NC)[nH]c2cc(F)ccc12 [Birinapant] | -5.11 | – |
| CCC1=C[C@@H]2CN(C1)Cc1c([nH]c3ccccc13)[C@@](C(=O)OC)(c1cc3c(cc1OC)N(C)[C@H]1[C@@](O)(C(=O)OC)[C@H](OC(C)=O)[C@]4(CC)C=CCN5CC[C@]31[C@@H]54)C2 [Vinorelbine] + CC[C@H](NC(=O)[C@H](C)NC)C(=O)N1C[C@@H](O)C[C@H]1Cc1c(-c2[nH]c3cc(F)ccc3c2C[C@@H]2C[C@H](O)CN2C(=O)[C@H](CC)NC(=O)[C@H](C)NC)[nH]c2cc(F)ccc12 [Birinapant] | 91.9 | – |
| COc1cccc2nc(-c3cccs3)nc(NN3C(=O)C=C(C)C3=O)c12 + CC[C@H](NC(=O)[C@H](C)NC)C(=O)N1C[C@@H](O)C[C@H]1Cc1c(-c2[nH]c3cc(F)ccc3c2C[C@@H]2C[C@H](O)CN2C(=O)[C@H](CC)NC(=O)[C@H](C)NC)[nH]c2cc(F)ccc12 [Birinapant] | -105 | -1130 |
| CCC(C)SSc1ncc[nH]1 (centres undefined) + CC[C@H](NC(=O)[C@H](C)NC)C(=O)N1C[C@@H](O)C[C@H]1Cc1c(-c2[nH]c3cc(F)ccc3c2C[C@@H]2C[C@H](O)CN2C(=O)[C@H](CC)NC(=O)[C@H](C)NC)[nH]c2cc(F)ccc12 [Birinapant] | 79.6 | – |
